Results filed as inconclusive are left out. Activity calls are given as the source filed them. Unless noted, the call rests on the fitted dose curve.

Experiment [1] in a line: Primary qHTS for inhibitors of SARS-S pseudo-typed particle cell entry (AID 1479145). Further: nearly all actives have a fitted effect of over 45% in size. Further: potency means the concentration at half of the fitted maximal effect. The conditions noted are these: outcome: dose series up to 57.1 µM unless noted.
Experiment [2] in a line: Primary qHTS for Huh7 cytotoxicity: counterscreen for inhibitors of MERS-S pseudotyped particle cell entry (AID 1479147). Particulars: outcome: dose series up to 57.1 µM unless noted.
A short description of experiment [3]: Primary qHTS for inhibitors of MERS-S pseudo-typed particle cell entry (AID 1479149). Further: nearly all actives have a fitted effect of over 60% in size. Particulars: outcome: dose series up to 57.1 µM unless noted.
Experiment [4] in a line: Primary qHTS for Vero E6 cytotoxicity: counterscreen for inhibitors of SARS-S pseudo-typed particle cell entry (AID 1479150). The conditions noted are these: outcome: dose series up to 57.1 µM unless noted.
A short description of experiment [5]: Cytotoxicity counterscreen for inhibitors of SARS-CoV-2 cell entry (AID 1645845). Further: nearly all actives have a fitted effect of over 50% in size. Particulars: outcome: dose series up to 57.1 µM unless noted. Put shortly: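 48 h compound treatment (after 1 h preincubation), HEK293-ACE2 cells, 37 C/5% CO2; ATP luminescence endpoint; normalized to cell wells and media blanks.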
The target in experiment [6] is Cytochrome P450 2D6 (Homo sapiens) (UniProt P10635). Put plainly: Cytochrome P450 family 2 subfamily D member 6 (CYP2D6) small molecule antagonists: luciferase biochemical (cell-free) qHTS assay (AID 1645840; active means well fitted curve in the direction sought with a large enough effect in the repeat runs; an effect the other way counts as inactive or inconclusive; further: nearly all actives have a fitted effect of over 55% in size; further: potency means the concentration at half of the fitted maximal effect). Put shortly: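 P450-Glo luminescent screen: recombinant CYP2D6 enzyme–proluciferin substrate mix preincubated with compound 10 min at room temperature, then NADPH regeneration added for 1 h at room temperature. Detection reagent added for 20 min; luciferin light read as relative luminescence units.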

Experiment [7] concerns the target Cytochrome P450 2C9 (Homo sapiens) (UniProt P11712). As to the kind of experiment: Cytochrome P450 family 2 subfamily C member 9 (CYP2C9) small molecule antagonists: luciferase biochemical (cell-free) qHTS assay (AID 1645842; active means well fitted curve in the direction sought with a large enough effect in the repeat runs; an effect the other way counts as inactive or inconclusive; further: potency means the concentration at half of the fitted maximal effect; nearly all actives have a fitted effect of over 55% in size). Put shortly: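 Luminescence, after 20 min with luciferin detection reagent, reflected CYP2C9 turnover during a 1 h NADPH-driven reaction at 37C. Enzyme-substrate mix contained 0.4% bovine serum albumin and was preincubated with compound 10 min at room temperature.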

Experiment [8] concerns the target Glutathione peroxidase 1 (Homo sapiens) (UniProt P07203). Put plainly: Primary qHTS Assay for Inhibitors of Recombinant Selenoprotein Glutathione Peroxidase 1 (GPX1) (AID 1845191; active means well fitted curve in the direction sought with a large enough effect; an effect the other way counts as inactive or inconclusive; further: nearly all actives have a fitted effect of over 65% in size). Put shortly:
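10 nM GPX1 + cpd, 30 min RT; start w/ 1 mM GSH, 0.5 mM cumene hydroperoxide, 0.5 mM NADPH, 100 nM GR, 0.01% BSA; buffer 50 mM Tris-HCl pH 7.5, 2 mM EDTA, 150 mM NaCl; Fl 340/450, 0 & 15 min.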

Experiment [9] deals with Phospholipid hydroperoxide glutathione peroxidase GPX4 (Homo sapiens) (UniProt P36969). Put plainly: Primary qHTS Assay for Inhibitors of Recombinant Selenoprotein Glutathione Peroxidase 4 (GPX4) (AID 1845192; active means well fitted curve in the direction sought with a large enough effect; an effect the other way counts as inactive or inconclusive; further: nearly all actives have a fitted effect of over 65% in size; further: potency means the concentration at half of the fitted maximal effect). The method in brief: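 NADPH consumption, followed by fluorescence at 340/450 nm between 0 and 15 min, reports GPX4 activity via coupled glutathione reductase (100 nM). Enzyme 200 nM was pre-exposed to compound 30 min; 0.5 mM cumene hydroperoxide and 1 mM GSH served as substrates.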

Experiment [10] is described as follows: Primary qHTS to identify inhibitors of SARS-CoV-2 cell entry (AID 1645846). Further: nearly all actives have a fitted effect of over 45% in size. Further: potency means the concentration at half of the fitted maximal effect. The conditions noted are these: SARS-CoV-2 pseudovirus cell entry assay, luminescence; activity change, negative = inhibition: at 57.1 µM (top of the series) unless noted. The method in brief:
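Using luciferase-reporting pseudoviruses carrying Wuhan-Hu-1 spike, the screen tracks entry into stably ACE2-expressing cells over 48 hr. Activity is expressed relative to spike particles versus particles lacking any fusion protein.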

Experiment [11] can be described thus: Confirmatory qHTS to identify inhibitors of SARS-CoV-2 cell entry (AID 1645844). Further: nearly all actives have a fitted effect of over 45% in size. Further: potency means the concentration at half of the fitted maximal effect. The method in brief:
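Luminescence from a luciferase reporter, read 48 hr after pseudotyped-particle addition, gives entry signal, normalised to spike-bearing PP wells and bald PP lacking fusion protein wells. Cells are Expi293F stably expressing human ACE2, compound-pretreated 1 hr.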

Experiment [12] is described as follows: VSVG counterscreen qHTS to identify inhibitors of SARS-CoV-2 cell entry (AID 1645847). Further: potency means the concentration at half of the fitted maximal effect; nearly all actives have a fitted effect of over 65% in size. The method in brief: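 Entry of VSV-G pseudotyped particles into human ACE2-expressing HEK293 cells was measured by luciferase luminescence 48 h after infection, with compound added 1 h beforehand.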

Chain of Glutathione peroxidase 1 (Homo sapiens) (P07203 whole entry, looked up): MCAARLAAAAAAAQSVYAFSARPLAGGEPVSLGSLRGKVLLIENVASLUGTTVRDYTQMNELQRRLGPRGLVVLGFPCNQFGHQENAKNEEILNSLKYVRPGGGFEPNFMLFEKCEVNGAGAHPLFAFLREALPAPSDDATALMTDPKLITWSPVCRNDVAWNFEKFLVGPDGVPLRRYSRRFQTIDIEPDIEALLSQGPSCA
Chain of Phospholipid hydroperoxide glutathione peroxidase GPX4 (Homo sapiens) (P36969 whole entry, looked up): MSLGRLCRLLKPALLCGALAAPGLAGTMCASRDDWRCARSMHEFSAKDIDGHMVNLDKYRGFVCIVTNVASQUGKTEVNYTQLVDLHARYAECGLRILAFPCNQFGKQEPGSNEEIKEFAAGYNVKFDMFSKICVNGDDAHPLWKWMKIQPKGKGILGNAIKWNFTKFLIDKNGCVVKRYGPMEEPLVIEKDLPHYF
Chain of Cytochrome P450 2C9 (Homo sapiens) (P11712 whole entry, looked up): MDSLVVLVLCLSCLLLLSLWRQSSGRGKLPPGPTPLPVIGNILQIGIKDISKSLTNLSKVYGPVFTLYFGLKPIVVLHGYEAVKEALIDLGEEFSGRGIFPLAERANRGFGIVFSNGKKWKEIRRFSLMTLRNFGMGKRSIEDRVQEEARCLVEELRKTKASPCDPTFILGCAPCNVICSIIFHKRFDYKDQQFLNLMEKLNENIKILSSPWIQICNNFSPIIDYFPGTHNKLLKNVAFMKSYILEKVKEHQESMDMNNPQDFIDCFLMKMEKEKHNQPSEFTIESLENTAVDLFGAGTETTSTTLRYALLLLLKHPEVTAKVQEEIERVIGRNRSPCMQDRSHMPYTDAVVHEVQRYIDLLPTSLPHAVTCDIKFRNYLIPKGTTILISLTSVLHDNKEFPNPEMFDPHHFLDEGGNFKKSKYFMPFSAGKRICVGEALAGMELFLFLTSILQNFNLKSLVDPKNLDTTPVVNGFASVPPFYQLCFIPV
Chain of Cytochrome P450 2D6 (Homo sapiens) (P10635 whole entry, looked up): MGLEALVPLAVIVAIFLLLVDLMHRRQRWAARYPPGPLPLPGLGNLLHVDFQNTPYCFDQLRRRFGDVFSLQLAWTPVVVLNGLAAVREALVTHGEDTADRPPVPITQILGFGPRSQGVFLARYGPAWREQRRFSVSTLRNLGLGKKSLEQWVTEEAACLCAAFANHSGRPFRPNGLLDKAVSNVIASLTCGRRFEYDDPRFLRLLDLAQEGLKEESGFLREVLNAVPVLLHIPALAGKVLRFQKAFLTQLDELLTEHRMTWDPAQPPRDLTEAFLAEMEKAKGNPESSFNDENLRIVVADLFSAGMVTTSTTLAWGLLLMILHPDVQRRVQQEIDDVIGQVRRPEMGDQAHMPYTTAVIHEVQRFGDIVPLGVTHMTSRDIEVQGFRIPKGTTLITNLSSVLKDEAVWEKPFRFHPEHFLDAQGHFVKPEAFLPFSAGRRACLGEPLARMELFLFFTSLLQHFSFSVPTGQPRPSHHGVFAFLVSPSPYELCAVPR

For `CCCc1ccc(C(=O)O)cc1`, the Potency entry in experiment [1], in [2], in experiment [3], in experiment [4] and in experiment [5] was “inactive” each time.
`CC(Cc1ccc2c(c1)OCO2)NCC(O)c1ccc(O)c(O)c1` (centres undefined): the Potency entry in [1], in experiment [2], in experiment [3], in [4], in [5] and in [8] was “inactive” in each case. The Potency is 0.674 µM (active) in [6], 15.1 µM (active) in experiment [7] and 15.8 µM (active) in [9].
As for `CCOC(=O)COc1ccc2c(C)c(CCN(CC)CC)c(=O)oc2c1`, the Potency entry in experiment [1], in [2], in [3], in experiment [4] and in [5] was “inactive” in each case.
Regarding `CCOC(=O)[C@H](CCc1ccccc1)N[C@H](C)C(=O)N1C2CCCCC2C[C@H]1C(=O)O` (some centres undefined), the Potency result in [1], in experiment [2], in experiment [3], in [4] and in experiment [5] was “inactive” each time.
As for `CC(C)C[C@H](NC(=O)[C@@H](Cc1c[nH]c2ccccc12)NC(=O)[C@H](Cc1ccc(O)cc1)NC(=O)[C@H](CO)NC(=O)[C@H](Cc1c[nH]c2ccccc12)NC(=O)[C@H](Cc1cnc[nH]1)NC(=O)[C@@H]1CCC(=O)N1)C(=O)N[C@@H](CCCN=C(N)N)C(=O)N1CCC[C@H]1C(=O)NCC(N)=O`, the Potency result in [1], in experiment [2], in [3] and in experiment [4] was “inactive” in each case.
`NCCCC(N)C(=O)O` (centres undefined): the Potency result in [1], in [2], in experiment [3], in experiment [4] and in experiment [5] was “inactive” in each case.
Take `CC(C)(C)NC(=O)[C@H]1CC[C@H]2[C@@H]3CC=C4C=C(C(=O)O)CC[C@]4(C)[C@H]3CC[C@]12C`: the Potency result in experiment [1], in experiment [2], in experiment [3] and in experiment [4] was “inactive” throughout.
Take `ClCC1CO1` (centres undefined) (tested in a mixture with another compound): the Potency result in experiment [1], in experiment [2], in experiment [3], in [4] and in experiment [5] was “inactive” each time.
As for `CCCCC(CC)COC(=O)CC(C(=O)OCC(CC)CCCC)S(=O)(=O)O` (centres undefined), the Potency entry in experiment [1], in experiment [2], in experiment [3] and in experiment [4] was “inactive” in each case.
With `COCC(=O)Nc1cc(Sc2ccccc2)ccc1N=C(NC(=O)OC)NC(=O)OC`, the Potency result in [1], in experiment [2], in experiment [3] and in experiment [4] was “inactive” throughout.
With `CC1(C)[C@H](C=C(Cl)Cl)[C@@H]1C(=O)OCc1c(F)c(F)cc(F)c1F`, the Potency result in [1], in [2], in [3], in experiment [4], in [6] and in [5] was “inactive” in each case. Further, the Potency result in [10], in [8] and in experiment [9] was “inactive” each time. Besides, in experiment [7], the Potency was 12 µM (active).
Take `CC1=C(C(=O)OCCN(Cc2ccccc2)c2ccccc2)C(c2cccc([N+](=O)[O-])c2)C(P2(=O)OCC(C)(C)CO2)=C(C)N1` (centres undefined): the Potency result in experiment [1], in experiment [2], in experiment [3], in experiment [4] and in [5] was “inactive” in each case.
`[2H]C([2H])([2H])C(CCC[C@@H](C)[C@H]1CC[C@H]2/C(=C/C=C3\C[C@@H](O)C[C@H](O)C3=C)CCC[C@]12C)C([2H])([2H])[2H]`: the Potency result in experiment [1], in experiment [2], in experiment [3], in [4] and in experiment [5] was “inactive” throughout.
As to `CC(C)(C)NC(=O)[C@@H]1C[C@@H]2CCCC[C@H]2CN1C[C@@H](O)[C@H](Cc1ccccc1)NC(=O)[C@H](CC(N)=O)NC(=O)c1ccc2ccccc2n1`, the Potency result in experiment [1], in experiment [2], in experiment [3], in [4] and in [5] was “inactive” throughout.
`CC[C@H]1OC(=O)C[C@@H](O)[C@H](C)[C@@H](OC2OC(C)C(O)C(N(C)C)C2O)[C@@H](CCN2CCCCC2)C[C@@H](C)C(=O)/C=C/C(C)=C/[C@@H]1CN1CCCCC1` (some centres undefined): the Potency result in [1], in experiment [2], in [3] and in [4] was “inactive” each time.
For `Cc1cc(O)ccc1C(C)(C)C`, the Potency entry in [1], in [2], in experiment [3], in experiment [4] and in experiment [5] was “inactive” in each case.
Turning to `O1[As]2O[As]1O2`, the Potency result in [1], in experiment [2], in experiment [3], in [4], in experiment [5] and in experiment [8] was “inactive” in each case. In experiment [9], the Potency entry is “inactive”. Also, the Potency in experiment [11] was 19.2 µM (active); in experiment [12], 15.2 µM (active).
As for `NC(=O)[C@@H]1CC[C@@H]2CN1C(=O)N2OS(=O)(=O)O`, the Potency result in [1], in experiment [2], in experiment [3] and in [4] was “inactive” each time.
Consider `CN(CCCCCCCCCCN(C)C(=O)Oc1cccc([N+](C)(C)C)c1)C(=O)Oc1cccc([N+](C)(C)C)c1`, for which the Potency entry in experiment [1], in experiment [2], in experiment [3] and in [4] was “inactive” each time.
Consider `C[N+](C)(C)C1CCC(CC2CCC([N+](C)(C)C)CC2)CC1` (centres undefined), for which the Potency entry in experiment [1], in [2], in [3] and in experiment [4] was “inactive” each time.
With `NCCNc1ccc(NCCN)c2c1C(=O)c1ccncc1C2=O`, the Potency in [1] was 11.2 µM (active); in [11], 1.52 µM (active); in [10] it was 7.94 µM (active); in experiment [12] it was 3.04 µM (active). Moreover, the Potency entry in [2], in experiment [3] and in experiment [4] was “inactive” each time.
With `OCc1cc(C(O)CNCCCCCCOCCOCc2c(Cl)cccc2Cl)ccc1O` (centres undefined), the Potency result in experiment [1], in [2], in experiment [3], in [4] and in [5] was “inactive” in each case.
On to `CNCC(O)c1ccc(OC(=O)C(C)(C)C)c(OC(=O)C(C)(C)C)c1` (centres undefined), for which the Potency result in [1], in experiment [2], in experiment [3], in experiment [4] and in [5] was “inactive” each time.
As for `CCCCN=C(N)NC(=N)N`, the outcome in experiment [1], in [2], in experiment [3], in [4], in [5] and in experiment [10] was “inactive [setting not given]” in each case. Moreover, the compound was classed as inactive in experiment [11].

Source of the values: PubChem BioAssay (NCATS).
